Only some compounds are listed: those with a hit (about 8.3% of all), similar ones and a draw of the others.
SW480 rereplic – induces DNA re-replication in SW480 colon adenocarcinoma cells; AID 624297; 340,000 tested, 1.8% active; SW480 DNA re-replication, Hoechst DNA content imaging, 48 h; Potency, µM (doses to about 46.1 µM), hits mostly activators; also: nearly all actives have a fitted effect of over 55% in size
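Compounds, transferred as 23 nL by pin tool, were incubated with cells for 48 hr; DNA content per nucleus was then quantified by Hoechst staining and fluorescence plate imaging.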
Giardia kill – Giardia lamblia killing. 340,000 tested, 0.15% active. activity change, % at 7.66 µM, hits read low. Giardia lamblia trophozoite viability; in the data active = activity change below about -80%; inconclusive = between about -30% and that limit;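 also: parasites exposed to compound for two days anaerobically before the ATP read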
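Trophozoite viability was measured as ATP-dependent luminescence, read 15-30 min after reagent addition. Before that, parasites at 100 cells/well were exposed to compounds for 48 h, anaerobically, at 37 deg C.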
MCF10A rereplic – inducers of DNA re-replication in MCF 10A breast cells; MCF 10A DNA re-replication, Hoechst nuclear intensity, 48 h; Potency, µM (top dose mostly 46.1 µM), usual class: activators; 350,000 tested, 2.9% active; also: nearly all actives have a fitted effect of over 50% in size
RORgamma inh – ROR gamma (mouse) transcription inhibition | P51450 | Drosophila S2 Gal4-RORgamma UAS-luciferase reporter, 20 h | Potency, µM (doses to about 53.6 µM), hits mostly inhibitors | 310,000 tested, 5.4% active | AID 2551; also: nearly all actives have a fitted effect of over 60% in size
Target sequence (P51450 whole entry, looked up, the tested form may be a part): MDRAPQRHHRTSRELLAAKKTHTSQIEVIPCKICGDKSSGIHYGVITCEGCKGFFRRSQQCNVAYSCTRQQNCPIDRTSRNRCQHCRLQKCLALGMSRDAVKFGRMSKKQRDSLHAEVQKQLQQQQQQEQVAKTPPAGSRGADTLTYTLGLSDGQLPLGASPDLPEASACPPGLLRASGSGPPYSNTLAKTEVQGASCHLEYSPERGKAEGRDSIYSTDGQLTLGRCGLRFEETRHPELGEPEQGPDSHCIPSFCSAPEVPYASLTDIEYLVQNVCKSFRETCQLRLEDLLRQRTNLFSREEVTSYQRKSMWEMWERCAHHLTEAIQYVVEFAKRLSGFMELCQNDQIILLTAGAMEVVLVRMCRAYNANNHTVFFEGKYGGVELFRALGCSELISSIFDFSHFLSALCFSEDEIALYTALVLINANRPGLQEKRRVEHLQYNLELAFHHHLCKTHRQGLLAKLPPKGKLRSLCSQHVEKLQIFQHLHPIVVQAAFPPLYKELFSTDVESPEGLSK
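Schneider cells (Drosophila), stable Gal4 DBD–ROR gamma + UAS-luc; 1 hr cmpd preincubation; Cu2+ induction 700 uM final; 20 hr ambient; luminescence.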
Gal4-VP16 FLuc – inhibits Gal4-VP16 luciferase reporter, ROR gamma counter-screen; Drosophila S2 Gal4-VP16 UAS-luciferase, luminescence, 20 h; Potency, µM (series often up to 53.6 µM), usual class: inhibitors; 310,000 tested, 3.5% active;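 also: Gal4-VP16 expression switched on by copper sulfate through the metallothionein promoter; nearly all actives have a fitted effect of over 50% in size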
Chronic BCR inh – blocks chronic active B-cell receptor signaling | 340,000 tested, 0.05% active | Potency, µM (highest dose often 46.1 µM), hits mostly inhibitors | ABC-DLBCL IkBa-CBG/CBR reporter, luminescence ratio, 4 h | AID 493014; active = well fitted inhibition curve with a large enough effect in the signal ratio, with a control signal flat, not every such curve was filed as active; inconclusive = small, poorly fitted or top-dose-only effect, or effect the other way, or a change in a side signal; the % refers to the signal ratio
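Doxycycline induced both beetle luciferases in TMD8 lymphoma cells; IKK-driven degradation limits the IkappaBalpha-fused green signal, while red luminescence normalises for cell number and nonspecific effects. Compounds tested up to 46 uM, 4 hrs.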
Numbers stand for hits; i = inactive; ? = inconclusive; nt = no result given; ! = not confirmed by another sample; [ ] = remark or other dose. Unless noted, calls follow the shape of the dose curve; as a rule, active = well fitted curve in the direction sought with a large enough effect; inconclusive = small, poorly fitted or top-dose-only effect, or another doubt; inactive = no such curve, though single readings can be large; an effect the other way counts as inactive or inconclusive.

SMILES | SW480 rereplic | Giardia kill | MCF10A rereplic | RORgamma inh | Gal4-VP16 FLuc | Chronic BCR inh
O=C(N/N=C/c1cn(Cc2cccc(F)c2)c2ccccc12)c1cc(O)cc(O)c1 | i | i | i | i | i | ?
O=C(Nc1ccc2c(c1)OCO2)c1noc2c1CCCC2 | i | i | i | i | i | ?
O=S(=O)(Nc1nc2ccccc2nc1N1CCc2ccccc2C1)c1ccc(Cl)cc1 | ? | i | i | i[10 µM] | ? | i
O=C(CN1CCC(C(=O)c2ccc3c(c2)OCCO3)CC1)Nc1ccccc1C(F)(F)F | i | i | 16µM | ? | i | ?
Cc1cc(C(F)(F)F)nn1CC(=O)NNC(=S)Nc1cccc(Cl)c1 | i | i | i | 11µM | ? | i
O=[N+]([O-])c1ccc(O)c(-c2nc(-c3ccccc3)c(-c3cccs3)[nH]2)c1 | ? | i | ? | i | 11µM | i
Cc1cc(C)c(NC(=S)NC(=O)c2ccc(-c3ccccc3)cc2)c(C)c1 | i | i | ? | 4.5µM | 5.6µM | i
Cc1ccc(C(=O)NC(=S)N(C)Cc2ccccc2)cc1 | i | i | i | nt | nt | nt
COc1cc(/C=N/NC(=O)c2cncc(Br)c2)cc([N+](=O)[O-])c1O | 4.1µM | i | i | 0.32µM | ? | ?
O=C(COc1ccccc1Br)NC1CCCC1 | i | i | i | i | i | i
O=C1N=C(N2CCCCC2)S/C1=C/C1=Cc2ccccc2OC1 | i | i | 18.4µM | i | i | ?
COc1ccc(Nc2nc(N)c([N+](=O)[O-])c(NC3CCCCC3)n2)cc1 | ? | i | 16µM | ? | ? | i
COc1ccc(S(=O)(=O)NCc2ccccn2)cc1OC | i | i | i | i | i | i
CC(/C=C/c1ccco1)=N\NC(=O)c1cccc(Cl)c1 | ? | i | i | 4µM | 3.5µM | ?
O=C(CSCc1nc2ccccc2[nH]1)Nc1ccc2ccccc2c1 | i | i | i | i | i | i
CCn1c(SCC(=O)NCc2ccco2)nnc1-c1ccncc1 | nt | nt | nt | i | i | i
CCOC(=O)/C(=N\Nc1ncnc2ccccc12)c1ccc(OC)cc1 | i | i | i | 7.08µM | 14.1µM | ?
Cc1nc2ccc(-c3nc4cc(N)ccc4o3)cc2[nH]1 | i | ? | i | 15.8µM | ? | ?
CN[C@H]1CCc2cc(OC)c(OC)c(OC)c2-c2ccc(N(C)CC(OC)OC)c(=O)cc21 | ? | i | i | i | i | ?
Cc1ccc(NC(=S)NCCC2=CCCCC2)cc1 | i | i | i | 5.6µM | 6.3µM | ?
Cc1ccc(-c2n[nH]c(=S)n2/N=C/c2cccn2C)cc1 | i | i | i | 3.2µM | 11µM | i
Cc1c(Cl)cccc1NC(=S)Nn1cnnc1 | i | i | i | ? | i | i
COc1ccc(CC(=O)NC(=S)Nc2ccc(S(N)(=O)=O)cc2)cc1 | i | i | i | i | ? | i
CC(CC(C)(C)C)CP(=O)(O)CC(C)CC(C)(C)C (stereo not drawn) | nt | nt | nt | i | i | nt
COc1ccc(N2CCN(C(=O)CCCn3c(=S)[nH]c4cc5c(cc4c3=O)OCO5)CC2)cc1 | ? | i | i | 7.1µM | ? | i
SMILES | SW480 rereplic | Giardia kill | MCF10A rereplic | RORgamma inh | Gal4-VP16 FLuc | Chronic BCR inh
CCN(CC)c1nc(=S)nc(NC(C)(C)C)[nH]1 | i | i | i | 1.26µM | 3.16µM | ?
O=S(=O)(Nc1cc(Sc2cccc3cccnc23)c(O)c2ccccc12)c1ccc(F)cc1 | 0.73µM | -98 | 10µM | 1.3µM | 2.5µM | ?
CCn1c(C)nc2cc(C(=O)NN=C(C)c3ccc(C#N)cc3)ccc21 | i | i | i | nt | nt | i
O=C(CSc1n[nH]c(-c2ccncc2)n1)Nc1ccccc1Cl | i | i | i | nt | nt | i
COc1ccc(NC(=O)CSc2nc3nc(C)cc(C)n3n2)cc1OC | nt | nt | nt | nt | nt | i
CCCC(=O)NC(c1ccccc1Cl)c1ccc2cccnc2c1O (stereo not drawn) | ? | i | ? | 2.82µM | 4.47µM | ?
O=S(=O)(c1ccc(F)cc1)n1cnc2ccccc21 | i | i | i | i | i | i
O=C(NC(=S)N1CCCC1)c1ccc(Cl)cc1Cl | ? | i | i | 0.89µM | 1.4µM | i
NC(=O)C1CCN(c2nc(-c3ccccc3C(F)(F)F)cs2)CC1 | i | i | i | nt | nt | i
CCN1C(=O)[C@H]2[C@H]3[C@H](O)[C@H](O)C/C(=N/O[C@@H]4O[C@@H](COC(C)=O)[C@@H](OC(C)=O)[C@@H](OC(C)=O)[C@H]4OC(C)=O)[C@H]3CC[C@@H]2C1=O | nt | nt | nt | i[10 µM] | i[10 µM] | nt
COc1cccc2cc(C(=O)NNC(=O)c3ccc(Br)cc3)c(=O)oc12 | i | i | i | i | i | i
COc1ccc(-c2ccc(CCC(=O)O)n2-c2ccccc2O)cc1 | 21µM | i | 1.8µM | i | i | 16µM
Cc1ccc(S(=O)(=O)Nc2ccsc2C#N)cc1 | i | i | i | i | i | i
O=C(NNS(=O)(=O)c1ccccc1Cl)c1nn(-c2ccc(F)cc2)ccc1=O | i | i | i | i | i | i
O=C(COc1ccc([N+](=O)[O-])cc1)Nc1cccc2nsnc12 | i | i | i | i | i | i
Cc1cc2oc(=O)cc(CN3CCN(C/C=C/c4ccccc4)CC3)c2cc1O | nt | nt | nt | ? | 35.5µM | ?
O=C(CN1C(=O)NC2(CCCC2)C1=O)OCc1cc(=O)n2cc(Br)ccc2n1 | i | i | i | 3.16µM | i | ?
C[C@]12CCC(=O)C[C@@H]1CC[C@@H]1[C@@H]2CC[C@]2(C)C=CC[C@@H]12 | i | i | 30µM! | i | i | i
COc1cc(/C=C2/CCC/C(=C\c3cc(O)c(OC)c(Cl)c3)C2=O)cc(Cl)c1O | 6.51µM | i | 2.06µM | ? | ? | ?
O=C(CCc1ccccc1)NNC(=O)COc1ccccc1Cl | i | i | ? | i | i | i
Cc1cccc(/C=N/NC(=O)Cc2ccc(Cl)cc2)c1O | ? | i | i | 1.12µM | 1µM | ?
Cc1ccc(-c2cc3c(nn2)-c2ccccc2C3=O)cc1 | i | -97 | i | 1.1µM | 2µM | i
C[C@H](NC(=O)c1nc[nH]c1C(=O)N[C@@H](CCCCNC(=O)OC(C)(C)C)C(=O)OC(C)(C)C)C(=O)OCc1ccccc1 | i | i | ? | i | ? | i
